Screening results: PubChem BioAssay, several laboratories
Most compounds without a hit are left out; they make up all but 27% or so of the library.
CYP2C19 act = increases human CYP2C19 enzyme activity; P33261; recombinant CYP2C19, luciferin-H EGE luminescence; stronger effect = higher value; 0 = fully inhibited enzyme, 1 = untreated enzyme; activation factor at 5 µM; 96,000 tested, under 10 active;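 active = activation factor of at least 2 at 5 µM in the primary screen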
Target sequence (P33261 whole entry, looked up): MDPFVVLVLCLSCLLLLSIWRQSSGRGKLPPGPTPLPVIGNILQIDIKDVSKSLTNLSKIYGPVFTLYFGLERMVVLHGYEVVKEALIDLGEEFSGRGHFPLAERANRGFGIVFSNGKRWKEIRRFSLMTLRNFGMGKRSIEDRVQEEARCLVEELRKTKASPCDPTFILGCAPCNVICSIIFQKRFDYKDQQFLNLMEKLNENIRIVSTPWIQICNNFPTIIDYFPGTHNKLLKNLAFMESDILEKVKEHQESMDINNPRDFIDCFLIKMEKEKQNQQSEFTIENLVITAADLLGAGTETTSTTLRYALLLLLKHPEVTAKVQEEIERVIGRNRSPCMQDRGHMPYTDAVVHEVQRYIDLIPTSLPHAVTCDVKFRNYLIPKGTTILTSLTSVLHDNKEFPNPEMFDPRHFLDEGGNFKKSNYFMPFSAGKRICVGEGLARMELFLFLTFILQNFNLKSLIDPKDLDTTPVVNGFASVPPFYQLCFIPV
sEH inh = inhibitors of human soluble epoxide hydrolase; 0.34% of 91,000 active; inhibition, % at 2 µM; P34913; recombinant human sEH enzymatic activity assay; AID 707; in the data active = inhibition above about 80%
CYP2C9 act = CYP2C9 (human) activation; AID 1024; P11712; 1.4% of 96,000 active; activation factor at 5 µM; recombinant CYP2C9, luciferin-H conversion, luminescence; stronger effect = higher value; factor 1 = untreated enzyme, 0 = blocked;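 active = activation factor of 2 or more for CYP2C9 at a 5 µM dose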
CYP2C19 inhib = blocks human cytochrome P450 2C19; P33261; CYP2C19 Supersomes, luciferin-H EGE luminescence, 30 min; inhibition, % at 5 µM; 21% of 96,000 active; AID 778;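 active = CYP2C19 inhibition above a set limit at 5 µM in the primary screen, cut at about 50% in these data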
CYP2C9 inh = blocks human cytochrome P450 2C9; inhibition, % at 5 µM; 20% of 96,000 active; CYP2C9 Supersomes, luciferin-H conversion, luminescence; P11712; AID 777;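 active = blocking of liver enzyme CYP2C9 beyond about 50% at 5 µM, limit read from the data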
sEH act = activators of human soluble epoxide hydrolase | P34913 | 0.04% of 91,000 active | purified human sEH enzymatic activity, activator screen | AID 717 | activation, % at 2 µM; in the data active = activation above about 37%
Numbers stand for hits.

What do the screens show for `CCCc1nccn1S(=O)(=O)c1cc(OC)ccc1OC`?
CYP2C19 act: inactive; sEH inh: inactive; CYP2C9 act: inactive; CYP2C19 inhib: 90; CYP2C9 inh: 56; sEH act: inactive

How did CCC(C)N(CC(=O)NCc1ccc(OC)cc1)C(=O)c1csnn1 (stereo unspecified) do in these assays?
CYP2C19 act: inactive; sEH inh: inactive; CYP2C9 act: inactive; CYP2C19 inhib: inactive; CYP2C9 inh: inactive; sEH act: inactive

What do the screens show for `COc1ccc(NC(=O)c2cc3nc(-c4ccccc4)cc(-c4ccccc4)n3n2)c(OC)c1`?
CYP2C19 act: inactive; sEH inh: inactive; CYP2C9 act: inactive; CYP2C19 inhib: inactive; CYP2C9 inh: 77; sEH act: inactive

How did Cc1cn(C(=O)c2ccccc2)c(=S)n1-c1ccc(Br)cc1 do in these assays?
sEH inh: inactive; sEH act: inactive

Results for O=C(Nc1nnc(C2CC2)s1)C1Cc2ccccc2CN1S(=O)(=O)c1ccccc1F (stereo unspecified) ?
CYP2C19 act: inactive; sEH inh: inactive; CYP2C9 act: inactive; CYP2C19 inhib: 54.7; CYP2C9 inh: inactive; sEH act: inactive

How did CCC(C)(C)n1nnnc1C(c1cc2cc(OC)ccc2[nH]c1=O)N1CCc2ccccc21 (stereo unspecified) do in these assays?
CYP2C19 act: inactive; sEH inh: inactive; CYP2C9 act: inactive; CYP2C19 inhib: 63; CYP2C9 inh: 100; sEH act: inactive

Results for O=C(Nn1c(=O)[nH]c2ccsc2c1=O)c1ccccc1 ?
CYP2C19 act: inactive; sEH inh: inactive; CYP2C9 act: inactive; CYP2C19 inhib: inactive; CYP2C9 inh: inactive; sEH act: inactive

Results for Cc1sc2nc(C3CC3)nc(NCCNS(C)(=O)=O)c2c1C ?
CYP2C19 act: inactive; sEH inh: inactive; CYP2C9 act: inactive; CYP2C19 inhib: inactive; CYP2C9 inh: 76.2; sEH act: inactive

How did COC(=O)c1cc(Br)c(=O)n(CC(C)C)c1 do in these assays?
CYP2C19 act: inactive; sEH inh: inactive; CYP2C9 act: inactive; CYP2C19 inhib: inactive; CYP2C9 inh: inactive; sEH act: inactive

What do the screens show for `COc1cc(-c2noc(-c3ccccc3C(=O)NCc3ccco3)n2)cc(OC)c1OC`?
CYP2C19 act: inactive; sEH inh: inactive; CYP2C9 act: inactive; CYP2C19 inhib: inactive; CYP2C9 inh: 50.2; sEH act: inactive

What do the screens show for `CCC(C)NC(=O)CSc1nnc(-c2ccncc2)n1-c1ccc(OC)cc1` (stereo unspecified)?
CYP2C19 act: inactive; sEH inh: inactive; CYP2C9 act: inactive; CYP2C19 inhib: 100; CYP2C9 inh: 86; sEH act: inactive

What do the screens show for `CCOC(=O)c1oc2cccc(O)c2c1CN1CCOCC1`?
CYP2C19 act: inactive; sEH inh: inactive; CYP2C9 act: inactive; CYP2C19 inhib: 60; CYP2C9 inh: inactive; sEH act: inactive

What do the screens show for `O=C(NCc1cccnc1)C1CC(=O)N(C2CCCCC2)C1` (stereo unspecified)?
CYP2C19 act: inactive; sEH inh: inactive; CYP2C9 act: inactive; CYP2C19 inhib: inactive; CYP2C9 inh: inactive; sEH act: inactive

What do the screens show for `Cc1ccc(C2CC(=O)NC(SCC(=O)Nc3nccs3)=C2C#N)cc1` (stereo unspecified)?
CYP2C19 act: inactive; sEH inh: inactive; CYP2C9 act: inactive; CYP2C19 inhib: inactive; CYP2C9 inh: 65.2; sEH act: inactive

What do the screens show for `O=[N+]([O-])c1ccc(O)c(NC(=S)Nc2ccccc2)c1`?
CYP2C19 act: inactive; sEH inh: inactive; CYP2C9 act: inactive; CYP2C19 inhib: 55.9; CYP2C9 inh: 91.4; sEH act: inactive

Results for O=c1c2ccccc2nc(/C=C/c2ccc([N+](=O)[O-])o2)n1CCCO ?
CYP2C19 act: inactive; sEH inh: inactive; CYP2C9 act: inactive; CYP2C19 inhib: inactive; CYP2C9 inh: inactive; sEH act: inactive

Results for CCOc1cc(CNCCO)cc(Br)c1OCc1ccccc1Cl ?
CYP2C19 act: inactive; sEH inh: inactive; CYP2C9 act: inactive; CYP2C19 inhib: 54.8; CYP2C9 inh: inactive; sEH act: inactive

How did O=C(Nc1ccc(SC(F)F)cc1)c1cccc2nc3ccccc3nc12 do in these assays?
CYP2C19 act: inactive; sEH inh: inactive; CYP2C9 act: inactive; CYP2C19 inhib: inactive; CYP2C9 inh: inactive; sEH act: inactive

What do the screens show for `CC(=O)N1N=C(c2cccc([N+](=O)[O-])c2)OC1c1ccc(Cl)cc1Cl` (stereo unspecified)?
CYP2C19 act: inactive; sEH inh: inactive; CYP2C9 act: inactive; CYP2C19 inhib: 73.3; CYP2C9 inh: 77.7; sEH act: inactive
